# Measurements: the supplement of paper PMC8728848
# Only a selection was taken, and the strongest signals are over-represented in it overall.
# B1: Tap1 (Sordaria macrospora), Q50IV4 (protein)
# chain: MSHHHHHHHHYTLHLRLINDTSDTLTLVEQTSWWGKNTIWSQVRSTGVHVLSMAASGSSGMLRFQTSKGDFFAVAVGVHNYKRWCDVLVDTADEAPLTKLHPKYYDDKDAKYQALWAQASEFEAKSKSGKTVRIKFYQADGNVLRATVEYL
# How the values were obtained:
# Test in all cases: glycan array binding signal (z-score within array); higher = stronger binding
# Conditions in all cases: glycan notation: IUPAC condensed, linker removed
# Fuc(a1-2)Gal(b1-3)GalNAc = molecular target: Fuc(a1-2)Gal(b1-3)GalNAc
# Outline: (§1)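 Glycan array binding is given as a within-array Z-score, which can be read as non-binding when negative. The arrays, 3228 of them, came from the Consortium for Functional Glycomics database and were retained only where the protein sequence was available. Z-scores were averaged across arrays of the same protein sequence at different concentrations or buffers and across linkers.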
# [1] = molecular target: Fuc(a1-2)[Gal(a1-3)]Gal(b1-4)Glc
# Outline: as §1
# [2] = molecular target: Fuc(a1-2)[Gal(a1-3)]Gal(b1-4)GlcNAc(b1-2)Man(a1-3)[Fuc(a1-2)[Gal(a1-3)]Gal(b1-4)GlcNAc(b1-2)Man(a1-6)]Man(b1-4)GlcNAc(b1-4)GlcNAc
# Outline: as §1
# [3] = molecular target: Fuc(a1-2)[Gal(a1-4)]Gal(b1-4)GlcNAc
# Outline: as §1
# [4] = molecular target: Fuc(a1-2)[GalNAc(a1-3)]Gal(b1-3)GalNAc(a1-3)[Fuc(a1-2)]Gal(b1-4)GlcNAc
# Outline: as §1
# [5] = molecular target: Gal(a1-4)Gal(b1-3)GlcNAc(b1-2)Man(a1-3)[Gal(a1-4)Gal(b1-3)GlcNAc(b1-2)Man(a1-6)]Man(b1-4)GlcNAc(b1-4)GlcNAc
# Outline: as §1
# Gal(a1-6)Glc = molecular target: Gal(a1-6)Glc
# Outline: as §1
# Gal(b1-2)Gal = molecular target: Gal(b1-2)Gal
# Outline: as §1
# [6] = molecular target: Gal(b1-3)Gal(b1-4)GlcNAc(b1-2)Man(a1-3)[Gal(b1-3)Gal(b1-4)GlcNAc(b1-2)Man(a1-6)]Man(b1-4)GlcNAc(b1-4)GlcNAc
# Outline: as §1
# Gal(b1-3)GalNAc = molecular target: Gal(b1-3)GalNAc
# Outline: as §1
# [7] = molecular target: Gal(b1-3)GlcNAc(b1-2)[Gal(b1-3)GlcNAc(b1-6)]Man(a1-6)[Gal(b1-3)GlcNAc(b1-2)Man(a1-3)]Man(b1-4)GlcNAc(b1-4)GlcNAc
# Outline: as §1
# [8] = molecular target: Gal(b1-3)GlcNAc(b1-3)Gal(b1-4)Glc
# Outline: as §1
# [9] = molecular target: Gal(b1-3)[Neu5Ac(a2-6)]GalNAc
# Outline: as §1
# [10] = molecular target: Gal(b1-3)[Neu5Ac(b2-6)]GalNAc
# Outline: as §1
# Gal(b1-4)GlcNAc = molecular target: Gal(b1-4)GlcNAc
# Outline: as §1
# [11] = molecular target: Gal(b1-4)GlcNAc(b1-3)Gal(b1-4)Glc
# Outline: as §1
# [12] = molecular target: Gal(b1-4)GlcNAc(b1-3)[Gal(b1-4)GlcNAc(b1-6)]Gal(b1-4)GlcNAc
# Outline: as §1
# [13] = molecular target: Gal(b1-4)GlcNAc(b1-6)Gal(b1-4)GlcNAc
# Outline: as §1
# Gal3S(b1-3)GalNAc = molecular target: Gal3S(b1-3)GalNAc
# Outline: as §1
# [14] = molecular target: GlcNAc(a1-4)Gal(b1-4)GalNAc
# Outline: as §1
# [15] = molecular target: GlcNAc(a1-4)Gal(b1-4)GlcNAc(b1-3)Gal(b1-4)Glc
# Outline: as §1
# [16] = molecular target: GlcNAc(b1-2)Gal(b1-3)GalNAc
# Outline: as §1
# [17] = molecular target: GlcNAc(b1-3)Gal(b1-3)GalNAc
# Outline: as §1
# GlcNAc(b1-3)GalNAc = molecular target: GlcNAc(b1-3)GalNAc
# Outline: as §1
# Kdn(a2-3)Gal(b1-3)GalNAc = molecular target: Kdn(a2-3)Gal(b1-3)GalNAc
# Outline: as §1
# Neu5Ac(a2-3)Gal = molecular target: Neu5Ac(a2-3)Gal
# Outline: as §1
# [18] = molecular target: Neu5Ac(a2-3)Gal(b1-3)GalNAc
# Outline: as §1
# [19] = molecular target: Neu5Ac(a2-3)Gal(b1-3)GalNAc(b1-4)[Neu5Ac(a2-8)Neu5Ac(a2-3)]Gal(b1-4)Glc
# Outline: as §1
# [20] = molecular target: Neu5Ac(a2-3)Gal(b1-4)GlcNAc
# Outline: as §1
# [21] = molecular target: Neu5Ac(a2-3)Gal(b1-4)GlcNAc(b1-6)[Neu5Ac(a2-3)Gal(b1-3)]GalNAc
# Outline: as §1
binder,measurement,setting,value
B1,glycan array binding signal (z-score),Fuc(a1-2)Gal(b1-3)GalNAc,2.96
same,glycan array binding signal (z-score),[1],-0.234
same,glycan array binding signal (z-score),[2],-0.244
same,glycan array binding signal (z-score),[3],-0.242
same,glycan array binding signal (z-score),[4],-0.246
same,glycan array binding signal (z-score),[5],-0.221
same,glycan array binding signal (z-score),Gal(a1-6)Glc,-0.248
same,glycan array binding signal (z-score),Gal(b1-2)Gal,-0.207
same,glycan array binding signal (z-score),[6],-0.225
same,glycan array binding signal (z-score),Gal(b1-3)GalNAc,3.97
same,glycan array binding signal (z-score),[7],-0.179
same,glycan array binding signal (z-score),[8],-0.23
same,glycan array binding signal (z-score),[9],4.09
same,glycan array binding signal (z-score),[10],-0.25
same,glycan array binding signal (z-score),Gal(b1-4)GlcNAc,-0.237
same,glycan array binding signal (z-score),[11],-0.235
same,glycan array binding signal (z-score),[12],-0.264
same,glycan array binding signal (z-score),[13],-0.224
same,glycan array binding signal (z-score),Gal3S(b1-3)GalNAc,5.01
same,glycan array binding signal (z-score),[14],0.868
same,glycan array binding signal (z-score),[15],-0.223
same,glycan array binding signal (z-score),[16],2.86
same,glycan array binding signal (z-score),[17],2.84
same,glycan array binding signal (z-score),GlcNAc(b1-3)GalNAc,1.62
same,glycan array binding signal (z-score),Kdn(a2-3)Gal(b1-3)GalNAc,3.63
same,glycan array binding signal (z-score),Neu5Ac(a2-3)Gal,-0.232
same,glycan array binding signal (z-score),[18],4.27
same,glycan array binding signal (z-score),[19],-0.198
same,glycan array binding signal (z-score),[20],-0.251
same,glycan array binding signal (z-score),[21],1.16
